Assay outcomes as filed in PubChem BioAssay.
BAZ2B block: inhibitors of human BAZ2B bromodomain; AlphaScreen BAZ2B-H3K14Ac peptide displacement; Potency, µM (series often up to 114 µM), for inactives: at the highest dose activity change, negative = inhibition, actives largely listed as inhibitors; 4.4% of 360,000 active; AID 504333; also: % is scaled to controls: 0 for no effect and ±100 for the full control effect; nearly all actives have a fitted effect of over 60% in size
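AlphaScreen displacement of biotin-H3(5-23)K14Ac peptide (50 nM final) from BAZ2B (50 nM final) in PBS pH 7.4, 0.01% Tween-20; complex preformed 30 min RT, then compounds (top 110 uM) 30 min RT, beads 20 min dark.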
12-LOX inh: ALOX12 (human) lipoxygenase inhibition; P18054; purified 12hLO, xylenol orange hydroperoxide absorbance; Potency, µM (doses to about 108 µM), without a hit: top-dose activity change, negative = inhibition, actives largely listed as inhibitors; 1.1% of 580,000 active; also: % is scaled to controls: 0 for no effect and ±100 for the full control effect
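Purified human 12hLO (150 nM final) in 25 mM Hepes, 0.01% Triton X-100, pH 7.0 was preincubated 15 min at room temperature with compound. Then 40 uM arachidonic acid was added, 30 min. Hydroperoxide was read by Fe-XO absorbance ratio 573/405 nm.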
PLK1 PBD block: blocks phosphopeptide binding to human PLK1 polo-box domain; P53350; AID 720504; 2.8% of 360,000 active; Potency, µM, for the others: max response, negative = inhibition, usual class: inhibitors; Plk1 PBD binding of FITC phosphopeptide, fluorescence polarization; also: series mostly up to about 57 µM; % is scaled to controls: 0 for no effect and ±100 for the full control effect; nearly all actives have a fitted effect of over 65% in size
Target sequence (P53350 whole entry, looked up, the tested form may be a part): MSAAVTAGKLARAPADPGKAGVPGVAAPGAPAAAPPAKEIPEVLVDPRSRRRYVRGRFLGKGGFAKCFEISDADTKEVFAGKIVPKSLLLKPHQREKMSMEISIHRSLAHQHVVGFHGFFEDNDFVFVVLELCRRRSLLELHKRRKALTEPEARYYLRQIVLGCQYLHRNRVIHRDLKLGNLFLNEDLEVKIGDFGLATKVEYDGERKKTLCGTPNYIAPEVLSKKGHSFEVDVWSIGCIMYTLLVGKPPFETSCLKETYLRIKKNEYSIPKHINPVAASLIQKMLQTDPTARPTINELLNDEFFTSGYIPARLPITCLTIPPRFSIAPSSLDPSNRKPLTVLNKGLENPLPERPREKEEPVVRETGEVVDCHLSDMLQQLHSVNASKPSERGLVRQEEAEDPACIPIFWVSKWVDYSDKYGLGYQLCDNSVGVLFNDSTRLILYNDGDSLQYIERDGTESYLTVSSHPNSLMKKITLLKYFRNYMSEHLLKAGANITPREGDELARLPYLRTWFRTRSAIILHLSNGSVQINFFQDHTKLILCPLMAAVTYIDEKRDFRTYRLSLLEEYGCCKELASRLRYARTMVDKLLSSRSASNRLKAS
JMJD2A Tudor inh: inhibitors of human JMJD2A Tudor domain. Potency, µM (top dose mostly 114 µM), inactives show at the highest dose activity change, negative = inhibition, actives largely listed as inhibitors. 4.4% of 390,000 active. AID 504339. AlphaScreen JMJD2A-Tudor / H3K4me3 peptide binding. O75164; also: % is scaled to controls: 0 for no effect and ±100 for the full control effect; nearly all actives have a fitted effect of over 50% in size
HP1b chromo inh: inhibitors of HP1-beta chromodomain binding to methylated histone tails; AlphaScreen HP1-beta / biotin-H3K9me3 peptide binding; Potency, µM (top dose mostly 114 µM), inactives show at the highest dose activity change, negative = inhibition, usual class: inhibitors; 0.56% of 390,000 active; AID 540317; also: nearly all actives have a fitted effect of over 70% in size
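Compound inhibition of the preformed complex between 50 nM HP1-beta and 50 nM biotinylated H3K9me3 peptide was read by AlphaScreen. Buffer was PBS pH 7.4 with 0.01% Tween-20. Incubations ran 30 min at room temperature, with 10 ug/mL donor/acceptor beads.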
G9a inh: blocks human histone lysine methyltransferase G9a; G9a H3K9 monomethylation, AlphaScreen, 2 h; AID 504332; 8.8% of 350,000 active; Q96KQ7; Potency, µM (doses to about 102 µM), for inactives: at the top dose activity, negative = inhibition, most hits filed as inhibitors; also: % is scaled to controls: 0 for no effect and ±100 for the full control effect; nearly all actives have a fitted effect of over 75% in size
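Chemiluminescent proximity detection of H3K9 monomethylation, read after 10 min bead incubation in the dark. Reaction: 20 nM G9a, 500 nM biotin-H3K9 peptide, 20 uM SAM cofactor, 2 h, room temperature, following 15 min enzyme-compound preincubation.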
* hit, by the source's call; ? = inconclusive; nt = no result given; [ ] = remark or other dose. Shown are actives, neighbours in structure and some others; about 9% of the full set was active somewhere. Calls follow the shape of the dose curve; as a rule, active = well fitted curve in the direction sought with a large enough effect; inconclusive = small, poorly fitted or top-dose-only effect, or another doubt; inactive = no such curve, though single readings can be large; an effect the other way counts as inactive or inconclusive. Potency is read from the fitted curve at half-maximal effect.

SMILES	BAZ2B block	12-LOX inh	PLK1 PBD block	JMJD2A Tudor inh	HP1b chromo inh	G9a inh
COc1ccccc1N(CC(=O)NC1CCCCC1)C(=O)Cn1nnc(-c2ccc(C)o2)n1	-23%	1%	4%	-22%	-12%	-7%
O=C(COC(=O)CN1C(=O)C2CC=CCC2C1=O)Nc1cc(C(F)(F)F)ccc1N1CCOCC1 (stereo not given)	5%	0%	-3%	-12%	36%	20%[59 µM]
CC(C)CCNC(=O)NC(=O)COC(=O)/C=C/c1cc(Br)ccc1F	16%	nt	15µM*	14µM*	-9%	-10%
CS(=O)(=O)N1CCCC(C(=O)Nc2c(F)cccc2F)C1 (stereo not given)	1%	1%	?	-19%	0%	-3%
O=C1OC2(c3ccccc31)c1cc(I)c(O)c(I)c1Oc1c2cc(I)c(O)c1I	10µM*	1.6µM*	nt	nt	nt	?
COc1ccc2cc(C(c3nnnn3Cc3ccccc3)N3CCCCCC3)c(=O)[nH]c2c1 (stereo not given)	-2%	?	-16%	-17%	29%	13µM*
COn1c(=S)[nH]c2ccccc2c1=O	-9%	?	-11%	89µM*	12%	?
COc1ccc(S(=O)(=O)Nc2cccc(-c3ccc(N4CCCCC4)nn3)c2)c(OC)c1	nt	11µM*	nt	nt	nt	nt
CCC1CCC(C(=O)NC(CCSC)C(=O)NCCN(CC(C)C)CC(C)C)CC1 (stereo not given)	?	-7%	-9%	-3%	25%	-6%[59 µM]
COc1ccc(OC)c(NC(=O)CN2C(=O)NC3(CCCc4ccccc43)C2=O)c1 (stereo not given)	-28%	-5%	-2%	-27%	22%	?
Fc1ccc(NC(=S)Nc2cccc3ccccc23)cc1F	-23%	?	-22%	-6%	5%	-48%
COc1ccc2c(-c3ccc(OCCN4CCCCC4)cc3)c(-c3ccccc3OC)sc2c1	nt	nt	-13%	28µM*	-34%	nt
Cc1nn(-c2ccccc2)c(Cl)c1/C=N/Nc1ccc(S(=O)(=O)Nc2ccccc2C(=O)O)cc1[N+](=O)[O-]	14µM*	?	27µM*	50µM*	?	20µM*
CN(C)c1ccc(-c2ccc3ncnc(N(C)C)c3c2)cc1	nt	-26%	nt	nt	nt	-4%[0.501 µM]
COc1ccc(OCC(O)CN2CCN(c3ccc(Cl)cc3)CC2)cc1 (stereo not given)	-13%	1%	-5%	-11%	35%	2%
CN1CC(=O)N(c2cccc(F)c2)Cc2c1ncnc2N1CCOCC1	nt	3%[6.33 µM]	nt	nt	nt	nt
Cc1cccc(NC(=O)CSc2nnc(CNC(=O)c3ccco3)o2)c1C	-3%	-7%	-1%	4%	56%	-8%
Nc1nc(SCC(=O)Nc2ccc(Oc3ccccc3)cc2)n[nH]1	-36%	10%	-3%	-19%	10%	11%[59 µM]
Cc1ccc(NC(=O)N2CCCC2c2nncn2-c2ccccc2)c(Cl)c1 (stereo not given)	nt	1%	nt	nt	nt	nt
CCc1nnc(SCc2ccc(F)cc2Cl)c2cc3sc(C)cc3n12	-15%	-21%	nt	89µM*	50%	-9%[59 µM]
S=c1[nH]ncn1/N=C/c1ccc(Br)cc1	-29%	?	-24%	7.9µM*	-5%	1.3µM*
O=C(NCc1ccco1)c1ccc(S(=O)(=O)N2CCOCC2)cc1	79µM*	0%	?	?	?	13µM*
COc1ccc(S(=O)(=O)N2CCN(Cc3cccc(Cl)c3)CC2)cc1	-1%	1%	-8%	-12%	16%	-21%[59 µM]
Brc1ccc(-c2cc3ccccn3c2)cc1	nt	14µM*	nt	nt	nt	nt
COc1ccc(-c2cc(CNS(=O)(=O)c3ccc(NC(C)=O)cc3)on2)cc1	-24%	0%	8%	2%	15%	36%
SMILES	BAZ2B block	12-LOX inh	PLK1 PBD block	JMJD2A Tudor inh	HP1b chromo inh	G9a inh
COC(=O)CSC1=C(C#N)C(c2ccc(C(C)C)cc2)CC(=O)N1 (stereo not given)	8%	-19%	-17%	-32%	16%	?
CCc1nnc(SCc2cc(C)ccc2C)c2cc3sc(C)cc3n12	2%	-21%	nt	3%	44%	10µM*
O=C(CSc1nnc(Cc2cc(=O)[nH]c(=O)[nH]2)n1-c1ccc(Cl)cc1)NC1CCCC1	0%	?	?	-14%	41%	40µM*
O=C(COC(=O)CN1C(=O)NC2(CCCCC2)C1=O)Nc1cc(F)ccc1F	nt	-18%	-11%	-15%	30%	nt
COc1cccc(-c2cccc(C(=O)O)c2)c1	nt	6%[12.5 µM]	nt	nt	nt	nt
CCC(=O)Nc1nc2ccc([N+](=O)[O-])cc2s1	-16%	1%	-10%	-4%	35%	4%
NC(=S)N/N=C/c1ccc(-c2ccc(Cl)c(Cl)c2)o1	?	?	-14%	-28%	3%	-35%[59 µM]
Clc1ccccc1-c1nc(-n2ccnc2)c2ccccc2n1	nt	56µM*	nt	nt	nt	-47%[0.501 µM]
CC1CC(C)CN(C(=O)c2cccc3c2-c2ccccc2C3=O)C1 (stereo not given)	-22%	-25%	6%	-19%	22%	?
C=CCSC1=C(C#N)C(c2cccc(OC)c2)CC(=O)N1 (stereo not given)	5%	?	-30%	-8%	-6%	45µM*
Cc1ccc(OCC(=O)N/N=C/c2cccn2C)cc1C	-33%	4%	-4%	?	2%	-13%
CCc1ccc2nc(N(CCCN(C)C)C(=O)c3ccc(S(=O)(=O)N4CCCc5ccccc54)cc3)sc2c1	?	?	-3%	45µM*	?	40µM*
Cc1cc(O)c(C(=O)Nc2cccc(Cl)c2)c(=O)n1C	-5%	-13%	-16%	0%	41%	50µM*
c1ccc(OCc2nn3c(-c4ccco4)nnc3s2)cc1	-8%	-4%	-11%	-25%	25%	50µM*
O=C1/C(=C/c2cccnc2)SC(=S)N1c1ccccc1	8%	2%	-3%	-4%	28%	?
O=C(NC(=S)NC1CCCc2ccccc21)c1ccco1 (stereo not given)	-31%	?	0%	-6%	34%	-35%
O=c1c2cccnc2[nH]c(=S)n1Cc1ccccc1	10%	9%	-27%	-28%	30%	-17%
COc1ccc(/C(C)=N\Nc2nc(-c3ccccc3)cc(=O)[nH]2)cc1	11%	4%	-11%	?	23%	8.9µM*
O=C(Nc1cccc(Cl)c1)C1=Cc2cc(Cl)ccc2OC1	9%	150%	-4%	26%	86%	-24%
CC(=O)Nc1ccc(SCC(=O)NNC(=O)CN(C)S(=O)(=O)c2ccc(C)cc2)cc1	0%	9%	-29%	-4%	94%	45µM*
Oc1ccc(Cn2ccnc2)c2cccnc12	0.71µM*	-29%	4%	2µM*	20%	?
